In PubChem BioAssay (NCATS):
Where “and” joins values, the source holds several entries; their conditions need not be identical. Equal values may be shown once. Inconclusive results are not listed. Calls of active or inactive are those of the source. Unless noted, calls come from the whole dose curve; as a rule, active = well fitted curve in the direction sought with a large enough effect; inconclusive = small, poorly fitted or top-dose-only effect, or another doubt; inactive = no such curve, though single readings can be large; an effect the other way counts as inactive or inconclusive.

Key:
[1] = Cell Viability - HepG2 (AID 433; calls by dose curve;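 note: potency is the fitted concentration of half-maximal effect; potency for ATP loss meaning cytotoxicity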); settings: qHTS
Outline: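 In this qHTS format, a 40 h, 37 °C compound incubation of HepG2 cells in complete medium precedes a 20 min CellTiter-Glo step at room temperature. Tamoxifen and doxorubicin serve as positive controls; Hill-equation fits yield AC50.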

[2] = Cell Viability - MRC5 (AID 434; calls by dose curve;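 note: potency is the fitted concentration of half-maximal effect; potency reflects cytotoxicity seen as loss of intracellular ATP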); settings: MRC5 lung fibroblast viability, qHTS
Outline: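 AC50 values come from Hill-equation fits of intracellular ATP loss, measured by CellTiter-Glo luminescence. Normal lung fibroblasts (MRC5) had 40 hr compound treatment at 37 C, normalized between DMSO and 100 uM tamoxifen.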

[3] = Cell Viability - SK-N-SH (AID 435; calls by dose curve;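 note: potency is the fitted concentration of half-maximal effect; compound exposure lasted 40 h at 37 °C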); settings: SK-N-SH neuroblastoma cell viability qHTS
Outline: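 Human neuroblastoma line, 40 h exposure at 37 °C, ATP quantified via luciferase luminescence; DMSO and 100 uM tamoxifen define 0 and 100% inhibition for AC50 fitting.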

[4] = Cell Viability - HUV-EC-C (AID 542); settings: HUV-EC-C endothelial cell viability, qHTS; series mostly up to 92.2 µM; note: % is set by controls: 0 for no effect and ±100 for the full control effect; nearly all actives have a fitted effect of over 35% in size
Outline: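 Cells were seeded at 1000 per well and incubated 5 hr at 37 °C before compound addition. After 40 hr at 37 °C, CellTiter-Glo reagent was added for 20 min and luminescence read. AC50 values came from Hill-equation modelling.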

[5] = Cell Viability - Renal Proximal Tubule (AID 545); settings: renal proximal tubule cells viability; at 91.7 µM (top of the series), primary cells of rat origin unless noted; note: nearly all actives have a fitted effect of over 40% in size
Outline: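 In this qHTS format, normal rat kidney-derived proximal tubule cells in complete culture medium receive compound titrations, then sit 40 hours at 37 °C before luciferase-based ATP quantitation; potency is reported as AC50 from concentration-response curves.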

[6] = Cell Viability - Mesenchymal (AID 546); settings: mesenchymal cells viability, qHTS; series mostly up to 91.7 µM;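 note: cells exposed to compound for 40 hours before reading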
Outline: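 CellTiter-Glo luminescence (intracellular ATP, 20 min room temperature) after 40 hr compound exposure at 37 °C of 1000 glomerulus-derived human kidney mesenchymal cells/well; AC50 values obtained by fitting qHTS concentration-response data to the Hill equation.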

[7] = Cellular Toxicity (caspase-3) Jurkat (AID 655); settings: Jurkat caspase-3 activation, luminescence, DMSO = 0%, tamoxifen = 100%; at 92.2 µM (top of the series);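 note: cells exposed to compound for 16 h at 37 °C before reading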
Outline: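 qHTS in human Jurkat T-cell leukemia line: 16 hr compound treatment at 37 °C, caspase-3/7 activity measured by Caspase-Glo luminescence. AC50 derived from Hill equation.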

[8] = Cellular Toxicity (caspase-3) HUV-EC-C (AID 656); settings: HUV-EC-C cells, caspase-3 activation (apoptosis), vehicle = 0, 100 µM tamoxifen = 100%; series mostly up to 92.2 µM
Outline: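 Concentration-dependent caspase 3/7 induction was assessed in HUV-EC-C cells exposed for 16 hours. Data scaled between DMSO and tamoxifen (100 uM) controls.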

[9] = Cellular Toxicity (caspase-3) SHSY5Y (AID 657); settings: SH-SY5Y caspase-3 activation, DMSO zero, 10 µM staurosporine = 100%; series mostly up to 91.7 µM;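 note: cells exposed to compound for 16 hours at 37 °C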
Outline: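 Readout: caspase-cleaved peptide-aminoluciferin substrate driving luciferase light in SH-SY5Y neuroblastoma cells after 16 h treatment. Response normalized to DMSO and 10 uM staurosporine controls.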

[10] = Cellular Toxicity (caspase-3) BJ (AID 658); settings: BJ fibroblasts, luminescence, normalized: DMSO 0%, staurosporine 100%; series mostly up to 91.7 µM
Outline: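 Caspase-Glo 3/7 luminescence, read 1 hr after reagent at room temperature, in normal BJ fibroblasts exposed 16 hours at 37 °C. AC50 values from Hill-equation concentration-response, scaled between DMSO basal and 10 uM staurosporine as 100%.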

[11] = Cellular Toxicity (caspase-3) MRC-5 (AID 659); settings: MRC-5 cells, luminescence, normalized: DMSO 0%, 10 µM staurosporine 100%; series mostly up to 91.7 µM
Outline: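 Luminescent Caspase-Glo 3/7 read-out (1 h, room temperature) after a 16 h, 37 °C compound exposure of MRC-5 lung fibroblasts at 1500 cells/well. Concentration-response AC50 from Hill equation; 0% DMSO, 100% 10 uM staurosporine.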

[12] = Cellular Toxicity (caspase-3) Mesangial (AID 660); settings: mesangial cells, normalized: DMSO 0%, 100 µM tamoxifen 100%; series mostly up to 91.7 µM;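 note: combined caspase 3 and 7 activity read by Caspase-Glo luminescence; cells exposed to compound for 16 h before the caspase read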
Outline: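 Seed cells derived from normal human renal glomeruli, incubate 5 h, add compounds across concentrations and incubate 16 h at 37 °C. Caspase 3/7 activation is then quantified by luciferase light, with AC50 derived by Hill modeling.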

[13] = Cellular Toxicity (caspase-3) SK-N-SH (AID 661); settings: SK-N-SH caspase-3 activation, qHTS, DMSO as zero, staurosporine as full; series mostly up to 91.7 µM
Outline: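 Cells were seeded and incubated 5 hr at 37 °C, dosed with compound over a concentration range for 16 hr, then given Caspase-Glo 3/7 reagent for 1 hr at room temperature before luminescence reading.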

[14] = Cellular Toxicity (caspase-3) H-4-II-E (AID 663); settings: H-4-II-E rat hepatoma, scaled: DMSO 0%, 100 µM tamoxifen 100%; series mostly up to 92.2 µM;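 note: cells exposed to compound for 16 hr before readout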
Outline: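 Caspase 3/7 activation measured by luminescent aminoluciferin substrate cleavage after 16 hr compound treatment of H-4-II-E cells in complete medium. Increase normalized between DMSO (basal) and 100 uM tamoxifen (100%); Hill-equation AC50 from concentration-response.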

[15] = Cellular Toxicity (caspase-3) Renal Proximal Tubule (AID 667); settings: renal proximal tubule cells; at 91.7 µM (top of the series), primary cells freshly taken from rat, solvent-only wells 0%, staurosporine 100% unless noted;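 note: cells exposed to compound for 16 hours at 37 °C before detection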
Outline: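 Caspase-Glo 3/7 read-out, rat primary kidney proximal tubule cells. Compound exposure 16 h, 37 °C; detection after 1 h at RT. Activity scaled to DMSO and 10 uM staurosporine.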

[16] = MultiTox-Fluor Cytotoxicity Assay - LYMP1-001 - Dead Cells (AID 946); settings: LYMP1-001 lymphoblastoid cells, dead-cell protease fluorescence; series mostly up to 92.2 µM
Outline: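 Seed 2500 LYMP1-001 cells/well, incubate 5 hr at 37 C; add compound, 16 hr at 37 C; add MultiTox-Fluor reagent, 60 min RT; read dead-cell fluorescence Ex/Em=485/520. Normalize to DMSO and 15 uM tetraoctylammonium bromide.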

[17] = Cell Viability - LYMP1-002 - Assay at 16 hr (AID 948); settings: LYMP1-002 lymphoblastoid cell viability; series mostly up to 92.2 µM;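 note: 0% = DMSO alone and full effect = 92 µM tetraoctylammonium bromide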
Outline: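 In this qHTS, lymphoblastoid LYMP1-002 cells (human) receive compounds for 16 hr at 37 C. Viability is taken from CellTiter-Glo ATP luminescence, and AC50 derives from standard Hill fits.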

[18] = MultiTox-Fluor Cytotoxicity Assay - LYMP1-003 - Dead Cells (AID 961); settings: LYMP1-003 lymphoblastoid cells, dead-cell protease fluorescence; series mostly up to 92.2 µM; note: nearly all actives have a fitted effect of over 70% in size
Outline: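 LYMP1-003 lymphoblastoid, 2500 cells/well, 5 hr settle then 16 hr cpd at 37 C; MultiTox-Fluor reagent 60 min RT; Ex/Em 485/520 dead-cell signal; norm. DMSO = 0%, 15 uM tetraoctylammonium bromide = 100%; Hill AC50.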

[19] = qHTS assay for cell viability of HEK293 cells (AID 743288); settings: ATP luminescence (CellTiter-Glo), 18 h; max response: hits give low values; note: % is set by controls: 0 for no effect and ±100 for the full control effect; nearly all actives have a fitted effect of over 50% in size
Outline: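 HEK293, 18 h, 37 C, ATP luminescence. Cells at 2,000/well were allowed at least 5 h to settle before dosing; CellTiter-Glo developed 30 min at RT.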

[20] = qHTS assay for cell viability of the p53RE-bla HCT-116 cell line (AID 743292); settings: p53RE-bla HCT-116 viability, ATP luminescence, 16 h; series mostly up to 95 µM; note: % is set by controls: 0 for no effect and ±100 for the full control effect; nearly all actives have a fitted effect of over 55% in size
Outline: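 Luminescent ATP quantitation (CellTiter-Glo) served as the viability read-out; reagent was added after 16 h compound exposure at 37 C and read after 30 min at room temperature. Cells: p53RE-bla HCT-116, 4,000 per well.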

CCSC(=O)Cl
inactive: Potency [1] > 92 µM | Potency [2] > 92 µM | Potency [3] > 92 µM | Potency [4] | activity change, negative = cytotoxicity [5] -4.42% | outcome [6] | caspase-3 activation [7] -0.54% | outcome [8] | outcome [9] | outcome [10] | outcome [11] | outcome [12] | outcome [13] | outcome [14] | caspase-3 activation [15] 8.48% | Potency [16] | Potency [17] | Potency [18] | max response [19] -2.01% | Potency [20]

OCC(Br)CBr (stereo not given)
inactive: Potency [1] > 92 µM | Potency [2] > 92 µM | Potency [3] > 92 µM | Potency [4] | activity change, negative = cytotoxicity [5] 0.652% | outcome [6] | caspase-3 activation [7] 0.101% | outcome [8] | outcome [9] | outcome [10] | outcome [11] | outcome [12] | outcome [13] | outcome [14] | caspase-3 activation [15] 0.653% | Potency [16] | Potency [17] | Potency [18] | max response [19] 6.86% | Potency [20]

Cc1ccc2ccccc2c1
inactive: Potency [1] > 92 µM | Potency [2] > 92 µM | Potency [3] > 92 µM | Potency [4] | activity change, negative = cytotoxicity [5] -15.4% | outcome [6] | caspase-3 activation [7] 1.17% | outcome [8] | outcome [9] | outcome [10] | outcome [11] | outcome [12] | outcome [13] | outcome [14] | caspase-3 activation [15] 18.4% | Potency [16] | Potency [17] | Potency [18] | max response [19] 2.28% | Potency [20]

Clc1nc(Cl)nc(Cl)n1
inactive: Potency [1] > 92 µM | Potency [2] > 92 µM | Potency [3] > 92 µM | Potency [4] | activity change, negative = cytotoxicity [5] -4.88% | outcome [6] | caspase-3 activation [7] 0.301% | outcome [8] | outcome [9] | outcome [10] | outcome [11] | outcome [12] | outcome [13] | outcome [14] | caspase-3 activation [15] 1.34% | Potency [16] | Potency [17] | Potency [18] | max response [19] -10.6% and 4.47% | Potency [20]

C[N+](C)(C)Cc1ccccc1
inactive: Potency [1] > 92 µM | Potency [2] > 92 µM | Potency [3] > 92 µM | Potency [4] | activity change, negative = cytotoxicity [5] 0.397% [at 91.7 µM] | outcome [6] | caspase-3 activation [7] 0.448% | outcome [8] | outcome [9] | outcome [10] | outcome [11] | outcome [12] | outcome [13] | outcome [14] | caspase-3 activation [15] 4.55% [at 91.7 µM] | Potency [16] | Potency [17] | Potency [18] | max response [19] 3.84% and -11.6% | Potency [20]
